# Screening data (PubChem BioAssay)
# SMN2 splice up = increases expression of the SMN2 splice variant; HEK293 SMN2-luciferase splicing reporter, luminescence, 30-36 h; Potency, µM (series often up to 46.1 µM), for inactives: at the highest dose activity change, positive = activation, hits mostly activators; hit rate 2.8% among 210,000; note: % of control where 0% means no effect; nearly all actives have a fitted effect of over 55% in size
#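 qHTS luciferase splicing reporter: luminescence rises when SMN2 exon 7 is included in transfected HEK293 cells. Compound exposure lasted 30-36 h at 37C, with 4.5 mM final sodium butyrate as control, followed by a ONE-Glo read.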
# ELG1 DNA repair = inhibitors of ELG1-dependent DNA repair in HEK293T cells. HEK293T ELG1-luciferase reporter, luminescence, 16 h; DNA damage induced by 5-fluorouridine. Potency, µM (titrated, usually from 46.1 µM), for inactives: top-dose activity change, negative = inhibition, hits mostly inhibitors. hit rate 2.3% among 330,000. AID 504467; note: % is set by controls: 0 for no effect and ±100 for the full control effect; nearly all actives have a fitted effect of over 55% in size
#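 HEK293T cells expressing luciferase-tagged ELG1 (2,000/well) received 5-Fluorouridine plus compound or DMSO for 16 hr at 37 °C. Luciferase was read by ONE-Glo luminescence after 30 min at room temperature.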
# Rab9 prom act = Rab9 promoter activation | Huh7 Rab9 promoter-luciferase reporter, luminescence, 24 h | Potency, µM (top dose mostly 9.22 µM), without a hit: top-dose activation, negative = inhibition, usual class: activators | hit rate 2.8% among 320,000 | AID 485297; note: % of control where 0% means no effect; nearly all actives have a fitted effect of over 60% in size
#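 Promoter activation is measured as luciferase luminescence in Huh7 cells stably transfected with a Rab9 promoter–luciferase construct, following 24 h compound exposure at 37 °C and 10 min reagent incubation at ambient temperature.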
# ELG1 genotoxic = inducers of genotoxicity in HEK293T ELG1-luciferase cells; Potency, µM (doses to about 46 µM), for inactives: top-dose activity change, positive = activation, most hits filed as activators; hit rate 1.3% among 330,000; HEK293T ELG1-luciferase reporter, luminescence, 16 h; note: % of control where 0% means no effect; nearly all actives have a fitted effect of over 60% in size
#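 DMSO vehicle served as control against compound-treated ELG1-luciferase HEK293T cells; exposure lasted 16 hr at 37 °C and 5% CO2, followed by ONE-Glo luminescence detection after 30 min.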
# FLuc counter = inhibits or activates purified firefly luciferase, miR-21 counter-screen | Potency, µM (titrated, usually from 57.5 µM), inactives show at the top dose activity change, negative = inhibition, hits mostly inhibitors | purified FLuc, Km substrates, luminescence inhibition | P08659 | hit rate 6.9% among 360,000 | AID 588342;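 note: plate controls were vehicle for no effect and reference inhibitor for full effect; nearly all actives have a fitted effect of over 55% in size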
# Target sequence (P08659 whole entry, looked up): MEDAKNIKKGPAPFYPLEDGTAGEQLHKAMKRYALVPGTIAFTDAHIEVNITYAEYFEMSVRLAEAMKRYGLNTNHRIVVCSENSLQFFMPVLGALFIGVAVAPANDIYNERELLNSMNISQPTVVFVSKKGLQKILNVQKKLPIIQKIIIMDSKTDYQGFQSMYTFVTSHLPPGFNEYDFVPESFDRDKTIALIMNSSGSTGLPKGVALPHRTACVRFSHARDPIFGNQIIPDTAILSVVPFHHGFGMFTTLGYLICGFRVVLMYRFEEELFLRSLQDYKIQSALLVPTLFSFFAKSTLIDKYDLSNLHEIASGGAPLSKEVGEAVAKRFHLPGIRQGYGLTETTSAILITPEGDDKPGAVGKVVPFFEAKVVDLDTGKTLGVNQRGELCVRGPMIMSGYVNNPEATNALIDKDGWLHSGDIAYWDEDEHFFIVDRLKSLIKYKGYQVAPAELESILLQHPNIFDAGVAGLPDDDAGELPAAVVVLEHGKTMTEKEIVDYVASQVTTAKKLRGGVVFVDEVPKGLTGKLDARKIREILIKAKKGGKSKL
#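 Biochemical qHTS of compounds, final roughly 60 µM downward over six points, against 10 nM purified firefly luciferase using Km concentrations of substrates (10 uM D-luciferin, 10 uM ATP) in Tris acetate pH 7.5 buffer; luminescence output.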
# NPC1 prom act = activators of NPC1 promoter; Huh7 NPC1 promoter luciferase reporter, 24 h; Potency, µM (highest dose often 9.22 µM), inactives show at the highest dose activation, usual class: activators; hit rate 2.4% among 320,000; AID 485313; note: % of control where 0% means no effect; nearly all actives have a fitted effect of over 60% in size
#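 Stably transfected Huh7 (NPC1 promoter→luciferase), 1500 cells/well in Opti-MEM + 10% FBS, 2 h settle, then compound 24 h at 37 °C. Luminescence after 10 min with Amplite reagent.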
# Numbers without * were called inactive; u = inconclusive; x = no result shown; [ ] = another dose, or the depositor's remark. An excerpt weighted towards active compounds, which were near 9.2% of everything screened. Calls come from the whole dose curve; as a rule, active = well fitted curve in the direction sought with a large enough effect; inconclusive = small, poorly fitted or top-dose-only effect, or another doubt; inactive = no such curve, though single readings can be large; an effect the other way counts as inactive or inconclusive. Potency is the fitted concentration of half-maximal effect.
SMILES,SMN2 splice up,ELG1 DNA repair,Rab9 prom act,ELG1 genotoxic,FLuc counter,NPC1 prom act
O=C(CN1C(=O)c2ccccc2S1(=O)=O)c1cccc(Br)c1,x,8%,u,-6%,7.6µM*,u
O=C(NC1CC1)c1sc2cc([N+](=O)[O-])ccc2c1Cl,3%,u,12%,1%,u,13%
Cc1ccc(S(=O)(=O)N2CCC(C(=O)N/N=C/c3cccn3C)CC2)cc1,x,1%,x,1%,x,x
CCOC(=O)CC(=O)CSc1nc2ccccc2c(=O)n1CCc1ccc(S(N)(=O)=O)cc1,x,x,x,x,3%,x
Nc1ccc2oc(=O)c3ccccc3c2c1,14µM*,u,u,u,-19%,u
COc1ccc(-c2noc(N3CCC(C(=O)Nc4cc(OC)ccc4OC)CC3)n2)cc1,x,u,7%,-6%,-16%,0%
CC(C)(CC(=O)O)Cc1nc(-c2ccc(Cl)cc2)no1,7%,u,3%,u,27µM*,16%
c1ccc(CNc2ncnc3c2ncn3C2CCCCO2)cc1 (centres undefined),u,u,u,u,27µM*,u
C[C@H](NC(=O)c1ccccc1)C(=O)N1CCC2(CC1)NCCc1[nH]cnc12,x,13%,-3%,1%,1%,-4%
NC(=O)CC(NC(=O)Cc1cccc2ccccc12)c1ccc(NCCc2ccccc2F)c([N+](=O)[O-])c1 (centres undefined),x,9%,-1%,4%,0%,2%
Cc1ccc(-c2noc(CNC(=O)c3ccc(C(C)(C)C)cc3)n2)cc1,3%,x,x,x,-19%,x
O=C1CN(C(=O)c2ccc(Br)o2)C(c2ccccc2)c2cc(Cl)ccc2N1 (centres undefined),-4%,21µM*,-13%,-9%,0%,6%
COCCN=c1scc(-c2cccs2)n1/N=C(\C)c1ccco1,u,u,2.5µM*,12%,9.5µM*,u
CC(C)(C)C(=O)CSc1nc2ncc(Br)cc2[nH]1,x,16%,0%,0%,19µM*,3%
O=C(COc1ccc(OCc2ccccc2)cc1)NC1CCOC1=O (centres undefined),10%,u,-24%,-1%,21µM*,1%
O=C(NC1CCCCC1)c1ccc(CS(=O)(=O)Cc2ccccc2F)o1,10µM*,26%,21%,8%,-3%,11%
COc1ccccc1NS(=O)(=O)c1ccc(NC(=O)c2[nH]nc(OC)c2[N+](=O)[O-])cc1,x,11%,0%,7%,0%,-3%
COc1ccc(-c2nc3ccccc3o2)cc1NC(=O)COc1cc(C)cc(C)c1,x,x,x,x,-6%,x
Cc1ccc(C(C)C)c(OC/C(O)=C(\C#N)c2nc3ccccc3[nH]2)c1,x,16µM*,14%,-10%,4%,-1%
Cc1ccc(OCc2ccc(C(=O)Nc3nccs3)o2)cc1C,32%,u,u,-1%,17µM*,u
COC(=O)c1c(C)n(-c2ccc(OC)cc2)c2ccc(O)cc12,4.5µM*,u,-4%,-25%,0%,-1%
CC(=O)Nc1ccc2nc3c(=O)n(C)c(=O)n(C)c3nc2c1,x,0%,1%,0%,-1%,-1%
CCNC(=S)NNC(=O)c1cc(-c2cc(C)ccc2C)nc2ccccc12,-18%,1%,-1%,-4%,19µM*,-5%
Cc1cccc(C(=O)NC(=O)Nc2ccc(-c3cc(C(F)(F)F)nn3-c3ccccc3)cc2)c1,x,x,x,x,1%,x
CCc1ccc(N2C(=O)C3CCCN3C2=S)cc1 (centres undefined),x,12%,6%,1%,u,5%
SMILES,SMN2 splice up,ELG1 DNA repair,Rab9 prom act,ELG1 genotoxic,FLuc counter,NPC1 prom act
CC(C)C(=O)NC(=S)Nc1sc2c(c1C(N)=O)CCCC2,u,u,u,u,9.5µM*,u
COc1ccc(-c2nc3c4cnn(-c5ccccc5F)c4ncn3n2)cc1,16%,x,x,x,u,x
CCOC(=O)c1c(-c2ccccc2)nc2cc(C)ccn12,25%,u,u,13%,11µM*,u
COC(=O)c1cc(NC(=O)/C=C/c2ccccc2)ccc1O,x,u,u,7%,11µM*,u
CCCCN1CSC(=S)N(Cc2ccccc2)C1,2%[9.22 µM],x,x,x,x,x
COc1cc(NC(=O)COC(=O)CSc2cc(C)ccc2C)c(C)cc1[N+](=O)[O-],14%,-12%,0%,0%,-1%,14%
COc1cc(-c2ncc3ccccn23)cc(OC)c1OC,25%,-13%,-3%,10%,-1%,1%
COc1ccc(/C=C2\CCC(C3CCCC3)C2=O)c(OC)c1OC (centres undefined),x,21%,0%[1.84 µM],11%,24µM*,-4%
COC(=O)COc1ccc2cc(-c3ccc(OC)cc3)c(=O)oc2c1,x,0%,0%,4%,u,-3%
N/C(=N\OC(=O)C12CC3CC(CC(C3)C1)C2)c1cccnc1,24%,19%,7%,3%,15µM*,9%
CCN(CC)S(=O)(=O)c1cccc(-c2nnc(-c3ccc(C)cc3)o2)c1,-12%,u,11%,7%,-8%,10%
O=c1oc(-c2cccs2)nc2ccc(Br)cc12,-4%,u,-1%,5%,u,2%
CCc1cc2c(cc3c(=O)n(CC(=O)NC4CCC(C)CC4)nc(CC)n32)s1 (centres undefined),-19%,x,x,x,-1%,x
Cc1ccc(-c2cc(C(=O)N3CCN(c4ccccc4O)CC3)c3ccccc3n2)cc1,x,u,u,-1%,2.4µM*,u
C/C(=N\NC(=O)c1ccn(C)n1)c1cccc(NC(=O)c2ccncc2)c1,-5%,u,-5%,-1%,15µM*,0%
COc1ccc(-c2cc3nc(-c4ccccc4)cc(N4CCC(O)CC4)n3n2)cc1,x,16µM*,1%,-11%,3%,-3%
C/C(CC(=O)Nc1ccccn1)=N\NC(=O)C(=O)Nc1cccc(C)c1,-1%,14%,-2%,2%,-18%,1%
Cn1cc(C(=O)c2ccc(Cl)cc2Cl)cc1C(=O)N/N=C(\N)COc1ccc(F)cc1,4%,-19%,-1%,-14%,3%,-5%
COc1cc(N2CCCC2)c(OC)cc1/C=C(/C#N)c1cccc(F)c1,12%,u,0%,0%,-12%,6%
COc1ccc(-c2cc(C(=O)N3CCN(c4ncccn4)CC3)c3ccccc3n2)c(OC)c1,-5%,9.2µM*,-6%,-6%,u,-1%
O=C(O)c1ccc(COc2ccc(CO)cc2Cl)cc1,u,u,4.5µM*,9.2µM*,5.4µM*,u
O=C(NN=Cc1ccc(N2CCOCC2)s1)c1ccc([N+](=O)[O-])cc1,x,9.2µM*,x,-9%,x,x
